In publication PMC7862700, “An all-to-all approach to the identification of sequence-specific readers for epigenetic DNA modifications on cytosine”:

Tests used:
Assay in all cases: DAPPL (digital affinity profiling via proximity ligation, sequencing); 10 mM Tris-HCl pH 7.5, 50 mM NaCl, 1 mM DTT, 4% glycerol, room temperature, 30 min; GST-TFs on glutathione beads, 16-mer random dsDNA library, 0.1% formaldehyde crosslink after washing; high values mean tight binding
Conditions in all cases: protein: recombinant; tags: N-terminal GST; dsDNA, one strand shown
[1] = molecular target: T1, FEV (Homo sapiens, UniProt Q99581 1-238)
T1 sequence: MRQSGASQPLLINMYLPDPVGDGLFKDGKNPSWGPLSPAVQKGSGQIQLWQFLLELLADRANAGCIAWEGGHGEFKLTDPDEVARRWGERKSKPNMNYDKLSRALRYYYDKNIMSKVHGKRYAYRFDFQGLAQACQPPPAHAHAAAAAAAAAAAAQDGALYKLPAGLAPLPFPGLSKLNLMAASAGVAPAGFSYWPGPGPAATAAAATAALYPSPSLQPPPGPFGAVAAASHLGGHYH
Procedure, shortened: (§1)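 Sequencing on an Illumina NextSeq500 followed washing, crosslinking with 0.1% formaldehyde, proximity ligation (BsaI/T4 ligase, 1 h, 37 °C) and PCR amplification of pools that had been incubated for 30 min at room temperature with 200 nmole of a random double-stranded 16-mer DNA library in Tris/NaCl/DTT/glycerol buffer. Each pool held DNA-barcoded human transcription factors, expressed in yeast as GST fusions and captured on glutathione beads, plus a tag-only sample. Binding signal is a hexamer's read frequency for a factor divided by its frequency in the tag-only sample.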

[2] = molecular target: ETV5 (Homo sapiens, UniProt P41161 1-510)
Sequence of ETV5 (P41161 whole entry): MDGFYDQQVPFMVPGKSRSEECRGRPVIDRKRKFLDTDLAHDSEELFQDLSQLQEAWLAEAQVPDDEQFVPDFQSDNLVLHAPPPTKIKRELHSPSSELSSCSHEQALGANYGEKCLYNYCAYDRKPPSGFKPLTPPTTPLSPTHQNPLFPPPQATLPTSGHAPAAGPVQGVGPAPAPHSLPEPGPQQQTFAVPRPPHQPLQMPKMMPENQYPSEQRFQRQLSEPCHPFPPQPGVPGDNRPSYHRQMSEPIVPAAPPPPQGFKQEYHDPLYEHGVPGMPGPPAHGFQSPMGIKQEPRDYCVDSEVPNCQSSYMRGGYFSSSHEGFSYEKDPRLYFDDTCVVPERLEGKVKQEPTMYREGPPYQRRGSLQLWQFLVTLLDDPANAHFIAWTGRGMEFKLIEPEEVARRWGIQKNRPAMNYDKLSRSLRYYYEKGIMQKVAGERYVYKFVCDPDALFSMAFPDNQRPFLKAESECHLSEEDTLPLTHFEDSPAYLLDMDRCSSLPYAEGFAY
Procedure, shortened: as §1

[3] = molecular target: T2, SPIC (Homo sapiens, UniProt Q8N5J4 1-248)
T2 sequence: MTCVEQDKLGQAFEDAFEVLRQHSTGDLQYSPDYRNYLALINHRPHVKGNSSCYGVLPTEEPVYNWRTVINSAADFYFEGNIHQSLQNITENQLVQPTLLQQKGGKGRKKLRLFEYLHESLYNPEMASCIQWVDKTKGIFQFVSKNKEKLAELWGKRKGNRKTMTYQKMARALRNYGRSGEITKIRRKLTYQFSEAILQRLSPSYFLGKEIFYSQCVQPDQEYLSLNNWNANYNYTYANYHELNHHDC
Procedure, shortened: as §1

[4] = molecular target: ELF4 (Homo sapiens, UniProt Q99607 1-663)
Sequence of ELF4 (Q99607 whole entry): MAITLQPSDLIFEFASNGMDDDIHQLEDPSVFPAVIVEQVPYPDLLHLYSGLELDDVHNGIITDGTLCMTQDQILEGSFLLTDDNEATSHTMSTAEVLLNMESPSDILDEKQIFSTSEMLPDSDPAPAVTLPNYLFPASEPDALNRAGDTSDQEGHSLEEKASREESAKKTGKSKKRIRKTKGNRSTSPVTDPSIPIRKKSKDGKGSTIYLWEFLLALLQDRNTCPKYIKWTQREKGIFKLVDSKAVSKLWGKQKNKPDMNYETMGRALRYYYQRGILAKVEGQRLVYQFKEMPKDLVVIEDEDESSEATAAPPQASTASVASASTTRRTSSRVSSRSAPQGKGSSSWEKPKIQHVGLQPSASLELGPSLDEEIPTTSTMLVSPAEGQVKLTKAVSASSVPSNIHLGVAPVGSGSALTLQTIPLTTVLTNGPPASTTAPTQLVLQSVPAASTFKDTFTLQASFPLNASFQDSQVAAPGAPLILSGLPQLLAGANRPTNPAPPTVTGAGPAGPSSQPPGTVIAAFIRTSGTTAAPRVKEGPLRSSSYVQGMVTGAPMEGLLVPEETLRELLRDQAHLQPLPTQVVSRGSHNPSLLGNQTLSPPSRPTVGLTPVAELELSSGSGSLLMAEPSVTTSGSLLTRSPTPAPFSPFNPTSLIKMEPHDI
Procedure, shortened: as §1

[5] = molecular target: T3, ELK4 (Homo sapiens, UniProt P28324-2 1-405)
T3 sequence: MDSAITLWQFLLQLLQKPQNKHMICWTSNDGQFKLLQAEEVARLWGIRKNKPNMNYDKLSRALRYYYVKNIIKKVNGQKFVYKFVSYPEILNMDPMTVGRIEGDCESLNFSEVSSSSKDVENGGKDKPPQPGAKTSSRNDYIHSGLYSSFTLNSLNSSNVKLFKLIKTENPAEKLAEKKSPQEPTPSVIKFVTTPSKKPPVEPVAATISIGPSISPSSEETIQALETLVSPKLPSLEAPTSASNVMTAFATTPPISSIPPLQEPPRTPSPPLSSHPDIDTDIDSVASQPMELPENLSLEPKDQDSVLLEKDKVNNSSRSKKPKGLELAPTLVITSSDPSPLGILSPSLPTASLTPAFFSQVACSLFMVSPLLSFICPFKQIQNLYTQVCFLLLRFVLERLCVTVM
Procedure, shortened: as §1

[6] = molecular target: T4, ETV2 (Homo sapiens, UniProt O00321 1-342)
T4 sequence: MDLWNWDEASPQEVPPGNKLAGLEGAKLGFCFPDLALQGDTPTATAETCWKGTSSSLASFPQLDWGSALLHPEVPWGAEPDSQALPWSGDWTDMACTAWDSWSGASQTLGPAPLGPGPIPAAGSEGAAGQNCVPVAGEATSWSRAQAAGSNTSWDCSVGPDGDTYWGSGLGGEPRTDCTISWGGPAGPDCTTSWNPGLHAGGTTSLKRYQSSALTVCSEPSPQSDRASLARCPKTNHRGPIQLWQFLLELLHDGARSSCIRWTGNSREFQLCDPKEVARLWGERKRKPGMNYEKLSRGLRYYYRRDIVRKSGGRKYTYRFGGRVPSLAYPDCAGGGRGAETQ
Procedure, shortened: as §1

[7] = molecular target: T5, ELF3 (Homo sapiens, UniProt P78545 1-371)
T5 sequence: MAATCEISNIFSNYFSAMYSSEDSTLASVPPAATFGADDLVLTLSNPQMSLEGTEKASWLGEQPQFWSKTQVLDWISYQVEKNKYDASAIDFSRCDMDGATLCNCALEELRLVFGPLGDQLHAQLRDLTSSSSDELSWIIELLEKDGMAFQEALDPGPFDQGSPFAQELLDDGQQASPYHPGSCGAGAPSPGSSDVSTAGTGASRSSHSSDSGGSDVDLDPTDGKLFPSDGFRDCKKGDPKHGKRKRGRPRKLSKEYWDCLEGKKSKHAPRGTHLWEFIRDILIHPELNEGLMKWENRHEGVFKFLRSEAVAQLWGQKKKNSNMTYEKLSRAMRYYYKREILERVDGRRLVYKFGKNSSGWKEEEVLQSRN
Procedure, shortened: as §1

[8] = molecular target: CRX (Homo sapiens, UniProt O43186 1-299)
Sequence of CRX (O43186 whole entry): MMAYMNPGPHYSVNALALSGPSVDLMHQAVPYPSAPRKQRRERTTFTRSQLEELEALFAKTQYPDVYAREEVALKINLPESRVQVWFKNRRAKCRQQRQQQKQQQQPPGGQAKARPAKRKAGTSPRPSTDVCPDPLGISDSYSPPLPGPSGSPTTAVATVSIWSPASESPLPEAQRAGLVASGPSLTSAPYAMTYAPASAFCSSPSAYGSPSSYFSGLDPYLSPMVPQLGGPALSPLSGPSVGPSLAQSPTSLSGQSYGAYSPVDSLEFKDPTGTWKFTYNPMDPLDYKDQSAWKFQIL
Procedure, shortened: as §1

[9] = molecular target: ETV1 (Homo sapiens, UniProt P50549 1-477)
Sequence of ETV1 (P50549 whole entry): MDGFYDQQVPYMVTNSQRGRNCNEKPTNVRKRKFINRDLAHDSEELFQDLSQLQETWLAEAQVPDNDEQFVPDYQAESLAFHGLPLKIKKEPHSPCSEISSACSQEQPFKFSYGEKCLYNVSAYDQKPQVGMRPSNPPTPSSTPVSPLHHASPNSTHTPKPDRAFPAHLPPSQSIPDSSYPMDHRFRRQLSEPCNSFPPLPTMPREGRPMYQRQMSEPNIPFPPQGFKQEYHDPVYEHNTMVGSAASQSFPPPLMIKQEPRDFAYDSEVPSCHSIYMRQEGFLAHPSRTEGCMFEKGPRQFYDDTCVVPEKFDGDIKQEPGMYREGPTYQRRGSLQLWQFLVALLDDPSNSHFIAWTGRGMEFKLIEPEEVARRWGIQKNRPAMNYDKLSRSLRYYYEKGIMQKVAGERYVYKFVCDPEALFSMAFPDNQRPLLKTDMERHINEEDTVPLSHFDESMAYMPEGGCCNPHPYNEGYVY
Procedure, shortened: as §1

[10] = molecular target: T6, ERF (Homo sapiens, UniProt P50548 1-548)
T6 sequence: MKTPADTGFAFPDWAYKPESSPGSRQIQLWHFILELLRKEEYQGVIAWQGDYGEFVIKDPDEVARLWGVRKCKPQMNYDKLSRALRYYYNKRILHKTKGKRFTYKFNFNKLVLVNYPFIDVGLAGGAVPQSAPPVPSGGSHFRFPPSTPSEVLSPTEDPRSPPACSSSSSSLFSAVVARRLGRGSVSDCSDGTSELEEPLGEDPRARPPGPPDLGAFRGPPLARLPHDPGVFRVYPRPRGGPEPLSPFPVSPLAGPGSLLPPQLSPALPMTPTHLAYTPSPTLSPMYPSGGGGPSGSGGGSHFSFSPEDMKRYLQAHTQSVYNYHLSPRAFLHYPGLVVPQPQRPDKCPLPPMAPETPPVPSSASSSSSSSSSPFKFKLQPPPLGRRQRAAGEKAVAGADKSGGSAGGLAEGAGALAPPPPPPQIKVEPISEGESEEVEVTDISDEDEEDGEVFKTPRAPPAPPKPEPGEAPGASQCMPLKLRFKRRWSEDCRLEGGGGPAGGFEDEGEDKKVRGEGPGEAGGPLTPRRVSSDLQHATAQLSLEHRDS
Procedure, shortened: as §1

[11] = molecular target: T7, ETV3L (Homo sapiens, UniProt Q6ZN32 1-361)
T7 sequence: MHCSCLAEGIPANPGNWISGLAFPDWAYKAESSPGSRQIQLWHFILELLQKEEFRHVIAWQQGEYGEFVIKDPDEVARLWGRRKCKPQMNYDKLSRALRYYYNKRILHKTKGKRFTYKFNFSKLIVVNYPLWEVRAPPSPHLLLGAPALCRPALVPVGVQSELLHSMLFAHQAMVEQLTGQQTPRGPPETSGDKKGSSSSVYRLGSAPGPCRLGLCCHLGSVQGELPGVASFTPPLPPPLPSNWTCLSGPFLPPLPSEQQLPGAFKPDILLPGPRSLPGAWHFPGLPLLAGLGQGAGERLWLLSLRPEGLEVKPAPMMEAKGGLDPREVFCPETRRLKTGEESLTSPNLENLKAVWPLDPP
Procedure, shortened: as §1

[12] = molecular target: T8, ETS2 (Homo sapiens, UniProt P15036 1-469)
T8 sequence: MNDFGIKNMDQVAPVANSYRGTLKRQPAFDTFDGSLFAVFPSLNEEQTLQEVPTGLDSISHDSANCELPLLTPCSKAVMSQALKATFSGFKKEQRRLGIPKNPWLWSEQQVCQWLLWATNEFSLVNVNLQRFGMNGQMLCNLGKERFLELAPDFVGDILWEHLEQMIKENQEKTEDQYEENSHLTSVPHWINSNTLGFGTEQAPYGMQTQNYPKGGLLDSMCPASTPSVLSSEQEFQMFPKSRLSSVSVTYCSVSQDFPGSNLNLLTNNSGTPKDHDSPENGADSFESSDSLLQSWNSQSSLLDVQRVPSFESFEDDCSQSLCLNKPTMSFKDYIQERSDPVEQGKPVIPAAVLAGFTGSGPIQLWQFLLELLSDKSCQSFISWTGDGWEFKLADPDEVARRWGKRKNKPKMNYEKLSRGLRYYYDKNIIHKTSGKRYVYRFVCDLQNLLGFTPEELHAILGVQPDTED
Procedure, shortened: as §1

[13] = molecular target: T9, SPDEF (Homo sapiens, UniProt O95238 1-335)
T9 sequence: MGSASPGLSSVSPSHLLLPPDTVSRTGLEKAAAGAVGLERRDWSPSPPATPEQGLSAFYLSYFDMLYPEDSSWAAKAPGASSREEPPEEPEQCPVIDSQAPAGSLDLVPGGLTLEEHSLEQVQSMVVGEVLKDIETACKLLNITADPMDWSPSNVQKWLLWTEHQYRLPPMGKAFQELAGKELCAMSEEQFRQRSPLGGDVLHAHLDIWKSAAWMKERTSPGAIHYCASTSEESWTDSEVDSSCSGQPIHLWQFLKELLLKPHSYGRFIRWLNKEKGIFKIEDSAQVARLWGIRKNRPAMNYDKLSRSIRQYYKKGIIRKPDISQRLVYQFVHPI
Procedure, shortened: as §1

[14] = molecular target: T10, ETV7 (Homo sapiens, UniProt Q9Y603 1-341)
T10 sequence: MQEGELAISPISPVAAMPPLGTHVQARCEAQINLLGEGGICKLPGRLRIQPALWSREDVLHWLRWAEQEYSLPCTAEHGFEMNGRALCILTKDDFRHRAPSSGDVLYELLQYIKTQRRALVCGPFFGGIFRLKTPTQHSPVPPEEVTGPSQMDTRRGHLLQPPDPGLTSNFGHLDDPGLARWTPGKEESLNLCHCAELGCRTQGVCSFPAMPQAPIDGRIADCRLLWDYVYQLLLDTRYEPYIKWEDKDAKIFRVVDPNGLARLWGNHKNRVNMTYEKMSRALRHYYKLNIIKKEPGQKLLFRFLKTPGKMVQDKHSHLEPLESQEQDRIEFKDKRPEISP
Procedure, shortened: as §1

[15] = molecular target: T11, ELF5 (Homo sapiens, UniProt Q9UKW6-2 1-255)
T11 sequence: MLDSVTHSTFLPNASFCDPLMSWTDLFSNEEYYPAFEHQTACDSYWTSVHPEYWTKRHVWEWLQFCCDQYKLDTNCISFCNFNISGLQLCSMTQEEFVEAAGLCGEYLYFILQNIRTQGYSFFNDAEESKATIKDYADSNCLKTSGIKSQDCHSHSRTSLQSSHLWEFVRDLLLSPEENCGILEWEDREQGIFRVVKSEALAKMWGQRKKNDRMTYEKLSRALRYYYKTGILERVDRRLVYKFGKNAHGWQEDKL
Procedure, shortened: as §1

[16] = molecular target: T12, ETV3 (Homo sapiens, UniProt P41162-2 1-143)
T12 sequence: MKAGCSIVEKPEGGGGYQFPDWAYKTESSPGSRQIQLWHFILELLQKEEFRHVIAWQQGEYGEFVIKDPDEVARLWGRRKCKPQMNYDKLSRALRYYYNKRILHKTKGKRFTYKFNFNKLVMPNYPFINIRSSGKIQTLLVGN
Procedure, shortened: as §1

[17] = molecular target: ETV6 (Homo sapiens, UniProt P41212 1-452)
Sequence of ETV6 (P41212 whole entry): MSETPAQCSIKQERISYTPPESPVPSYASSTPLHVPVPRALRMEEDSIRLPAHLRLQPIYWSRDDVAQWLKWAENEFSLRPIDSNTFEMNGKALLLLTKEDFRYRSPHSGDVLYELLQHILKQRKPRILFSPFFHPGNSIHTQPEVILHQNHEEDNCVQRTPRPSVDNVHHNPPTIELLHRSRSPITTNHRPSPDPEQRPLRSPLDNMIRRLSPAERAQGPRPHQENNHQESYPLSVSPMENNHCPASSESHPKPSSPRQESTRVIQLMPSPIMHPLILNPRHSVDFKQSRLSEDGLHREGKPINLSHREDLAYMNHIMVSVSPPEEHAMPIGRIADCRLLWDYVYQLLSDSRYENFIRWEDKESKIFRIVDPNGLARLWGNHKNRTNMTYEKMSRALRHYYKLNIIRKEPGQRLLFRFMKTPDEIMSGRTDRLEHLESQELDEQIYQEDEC
Procedure, shortened: as §1

AAAGGG
binding signal [1]: 1.11 fold enrichment (6-mer frequency, TF over GST control)
binding signal [2]: 1.21 fold enrichment (6-mer frequency, TF over GST control)
binding signal [3]: 1.22 fold enrichment (6-mer frequency, TF over GST control)
binding signal [4]: 1.19 fold enrichment (6-mer frequency, TF over GST control)
binding signal [5]: 1.1 fold enrichment (6-mer frequency, TF over GST control)
binding signal [6]: 1.05 fold enrichment (6-mer frequency, TF over GST control)
binding signal [7]: 1.25 fold enrichment (6-mer frequency, TF over GST control)
binding signal [8]: 1.08 fold enrichment (6-mer frequency, TF over GST control)
binding signal [9]: 1.26 fold enrichment (6-mer frequency, TF over GST control)
binding signal [10]: 1.09 fold enrichment (6-mer frequency, TF over GST control)
binding signal [11]: 1.09 fold enrichment (6-mer frequency, TF over GST control)
binding signal [12]: 1.13 fold enrichment (6-mer frequency, TF over GST control)
binding signal [13]: 1.04 fold enrichment (6-mer frequency, TF over GST control)
binding signal [14]: 1.09 fold enrichment (6-mer frequency, TF over GST control)
binding signal [15]: 1.19 fold enrichment (6-mer frequency, TF over GST control)
binding signal [16]: 1.18 fold enrichment (6-mer frequency, TF over GST control)
binding signal [17]: 1.1 fold enrichment (6-mer frequency, TF over GST control)
